Screens deposited in PubChem BioAssay by National Center for Advancing Translational Sciences (NCATS).
TDP1 cell CPT: DT40-hTDP1 cell growth loss with CPT. chicken DT40 Tdp1-/-;hTDP1 cells + 20 nM CPT, ATP luminescence, 48 h. Potency, µM (doses to about 46.2 µM), without a hit: at the highest dose activity change, negative = growth inhibition, usual class: inhibitors. 420,000 compounds, 12% hits; further: on the % scale 0 is the no-effect control and ±100 the full control effect; nearly all actives have a fitted effect of over 55% in size
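Chicken DT40 Tdp1-/- cells stably complemented with human TDP1 were seeded at 400 cells/well in medium containing 20 nM camptothecin, exposed to pin-transferred compounds, and grown at 37 °C for at least 48 hr. Viability was read as ATP luminescence.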
TGFb SMAD3 inh: TGF-b pathway inhibition. HepG2 CAGA-GFP TGF-b/SMAD3 reporter, GFP fluorescence, 18 h; TGF-beta stimulated, 500 pg/mL final. 410,000 compounds, 1.2% hits. AID 588855. Potency, µM (highest dose often 46.1 µM), for the others: top-dose activity, negative = inhibition, actives largely listed as inhibitors; further: on the % scale 0 is the no-effect control and ±100 the full control effect; nearly all actives have a fitted effect of over 65% in size
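Inhibition was scored as loss of TGF-beta-induced (500 pg/mL final, 18 hours, 37 degrees C) GFP in HEPG2 cells carrying a CAGA-GFP reporter, in DMEM with 1% FBS. Well GFP was summed per cell; Activity was normalised to unstimulated and stimulated DMSO wells, then concentration-response fitting.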
HepG2 viability: counter-screen for TGF-b inhibitors: cytotoxicity in HepG2 cells | Potency, µM (titrated, usually from 46.1 µM), without a hit: top-dose activity change, negative = cytotoxicity, most hits filed as cytotoxic | 410,000 compounds, 0.76% hits | AID 588856 | HepG2 CAGA-GFP viability, ATP luminescence, 18 h
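HepG2 CAGA-GFP cells (1000/well, DMEM with 1% FBS) received compound, then TGF-beta at 500 pg/mL final, and were incubated 18 hours at 37 degrees C. Viability was read by CellTiter-Glo luminescence. Media-only wells were set as complete cell-killing and DMSO as no toxicity.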
HT1080NT lethal: kills 2HG-producing HT-1080-NT fibrosarcoma cells; HT-1080-NT fibrosarcoma viability, CellTiter-Glo ATP luminescence, 48 h; Potency, µM (highest dose often 46.1 µM), inactives show top-dose activity, negative = less viability, most hits filed as cytotoxic; 360,000 compounds, 1.6% hits;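 further: NT is the 2HG producing partner of a matched IDH1 knockdown line; 0% = DMSO-treated cells and -100% = media-only wells without cells; nearly all actives have a fitted effect of over 55% in size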
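Viability of the 2HG-overproducing fibrosarcoma line after 48 hours of compound exposure at 37 degrees C was determined by luminescence with CellTiter-Glo, and concentration-effect curves were then fitted and categorized.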
HT1080 IDH1KD tx: HT-1080 IDH1 knockdown cell toxicity (counter line); HT-1080 IDH1 knockdown viability, ATP luminescence, 48 h; Potency, µM (top dose mostly 46.1 µM), inactives show at the top dose activity, negative = toxicity, hits mostly cytotoxic; 360,000 compounds, 2% hits;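 further: 0% = DMSO wells and -100% = cell-free medium wells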
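After a 2 h attachment period, IDH1KD HT-1080 cells took pin-transferred compound for 48 h at 37 °C; ATP-based luminescence after 10 min room-temperature reagent incubation reported viability.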
TDP1 cell noCPT: qHTS for Inhibitors of human tyrosyl-DNA phosphodiesterase 1 (TDP1): qHTS in cells in absence of CPT. Potency, µM (doses to about 46.2 µM), without a hit: at the top dose activity change, negative = growth inhibition, most hits filed as inhibitors. DT40 Tdp1-/- hTDP1 cells, no CPT, ATP luminescence, 48 h. 420,000 compounds, 15% hits; further: on the % scale 0 is the no-effect control and ±100 the full control effect; nearly all actives have a fitted effect of over 55% in size
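Stably hTDP1-transfected Tdp1-null chicken DT40 cells were treated with library compounds minus camptothecin and grown for at least 48 hr at 37 °C, after which cellular ATP was quantified by luminescence.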
Active calls of the source: *; ? = inconclusive; nt = no result given. Compounds with a hit are over-represented: about 17% of the library has one in this group of screens. The call rests on the fitted dose curve; in most records, active means well fitted curve in the direction sought with a large enough effect; inconclusive means small, poorly fitted or top-dose-only effect, or another doubt; inactive means no such curve, though single readings can be large; an effect the other way counts as inactive or inconclusive. Potency means the concentration at half of the fitted maximal effect.

SMILES | TDP1 cell CPT | TGFb SMAD3 inh | HepG2 viability | HT1080NT lethal | HT1080 IDH1KD tx | TDP1 cell noCPT
Cc1ccc(OCC(=O)Nc2ccc3c(c2)C(=O)N(CCC(=O)O)C3=O)cc1 | 15% | -9% | -34% | 7% | 11% | 1%
CCN(CC)S(=O)(=O)c1ccc(NC(=O)C(C)N(c2ccc(OC)cc2)S(C)(=O)=O)cc1 (stereo not drawn) | ? | -1% | -17% | 1% | -2% | 18µM*
COc1ccc(-c2nnc(SCC(=O)NNC(=O)Cc3ccccc3)n2C)cc1OC | ? | 1% | 3% | 10% | 6% | 23µM*
COc1ccc(/C=N/NC(=O)c2ccc(NC(=O)c3cccc([N+](=O)[O-])c3)cc2)c(OC)c1 | -26% | 14% | -20% | ? | -11% | ?
NC(=S)N=Nc1c(O)cc(O)c2[nH]c(=O)ccc12 | -1% | -12% | 0% | 4% | 15% | -14%
COc1ccc(Cl)cc1NC(=O)CN(C)CC(=O)Nc1cccc(S(=O)(=O)N2CCCC2)c1 | 23µM* | -13% | -1% | -26% | -16% | ?
NC(=S)NN=C1CCC(C2CCCCC2)CC1 (stereo not drawn) | 5.8µM* | ? | -38% | 1% | -5% | 3.7µM*
Oc1ccc(Br)cc1/C=N/Nc1ncc(-c2ccccc2)cn1 | 6.5µM* | 6% | -27% | -15% | -8% | 8.2µM*
Cc1ccc2c(CC(=O)NC3CCCc4ccccc43)coc2c1 (stereo not drawn) | -29% | 0% | 3% | -22% | -18% | ?
CCN1C(=O)[C@H]2[C@@H](c3ccc(C)cc3)N[C@]3(CCCN(Cc4ccc(C)cc4)C3=O)[C@H]2C1=O | ? | -5% | -8% | ? | ? | 3%
CN(CC(=O)Nc1cccc(S(=O)(=O)N(C)c2ccccc2)c1)Cc1cccs1 | ? | 2% | -3% | -3% | -16% | ?
Cc1cccc(-c2ncc(CN3CCCC(CO)(Cc4ccccc4C)C3)cn2)c1 (stereo not drawn) | 23µM* | ? | -25% | -6% | -15% | -25%
CCOc1ccc(CNC(=O)Cn2cc3c(n2)-c2c(oc(C(=O)N4CCOCC4)c2C)CC3)cc1 | ? | ? | -18% | nt | nt | 21µM*
N/C(=N\c1nc2ccccc2o1)NC(=O)c1ccc(F)cc1 | 13µM* | -3% | -27% | ? | ? | 13µM*
Cc1ccc(S(=O)(=O)N2CCN(c3nc(-c4ncccn4)nc4ccccc34)CC2)cc1 | ? | nt | nt | 1% | 14% | 11µM*
COc1cc(C(=O)Nc2cc(-c3ccccc3)[nH]n2)cc(OC)c1OC | ? | 14% | 0% | ? | ? | ?
COc1ccc(/C=C2\N=C(SC)SC2=O)cc1OC | 4% | -3% | 1% | 2% | 18% | -7%
CCc1nc2ccc(C(=O)Nc3cc(-c4ccccc4)ccc3OC)cn2c1N(CCN(C)C)CC1CC1 | 21µM* | ? | -96% | ? | 18µM* | 15µM*
O=C(NCC(=O)N1CC=C(c2ccccc2)CC1)c1ccccc1Br | ? | -8% | 0% | -13% | -13% | 21µM*
Cc1ccc(CNc2nc(-c3ccco3)nn2C(=O)c2ccccc2[N+](=O)[O-])cc1 | ? | -1% | -10% | nt | nt | 18µM*
COc1cc2cc(C(c3nnnn3C3CCCC3)N(C)C3CCCCC3)c(=O)[nH]c2cc1OC (stereo not drawn) | 16µM* | -36% | -14% | -15% | ? | 25µM*
COc1ccc(N(CC(=O)N2CCN(C)CC2)S(=O)(=O)c2ccccc2)cc1 | 3% | -22% | 4% | -5% | -3% | 9%
O=C1c2ccccc2C(=O)N1c1ccc2ncccc2c1 | 0% | 27% | -21% | nt | nt | -1%
Cc1cc(Br)ccc1NC(=O)C1CCCN(S(=O)(=O)c2cccc3nonc23)C1 (stereo not drawn) | ? | -33% | 5% | nt | nt | -40%
C=CCNC(=S)N/N=C/c1cn(C)c2ccccc12 | ? | ? | 10% | 8% | -9% | ?
SMILES | TDP1 cell CPT | TGFb SMAD3 inh | HepG2 viability | HT1080NT lethal | HT1080 IDH1KD tx | TDP1 cell noCPT
Cc1cc(OCC(=O)Nc2ccncc2)ccc1Cl | ? | 0% | -42% | -12% | -10% | ?
COc1cc(OC)c(NC(=O)CCc2c(C)nc3cc(-c4ccccc4OC)nn3c2C)cc1Cl | ? | ? | 4% | nt | nt | ?
CCC1Oc2ccc(C)cc2N(CC(=O)N(Cc2cccnc2)Cc2cccc(F)c2)C1=O (stereo not drawn) | 18µM* | -2% | -4% | -14% | -10% | ?
COCCNC(=S)N(C)[C@H]1C[C@H]2c3cc(-c4ccccc4)ccc3CCN2C(=O)[C@H]1[C@H](C)O | ? | -10% | -27% | 1% | -9% | 9.2µM*
O=C(c1ccc(-c2ccccc2)cc1)C1CCCN(C(=O)c2ccncc2)C1 (stereo not drawn) | 3.7µM* | -20% | -20% | -19% | -29% | ?
Cc1ccc(CNCC(=O)Nc2ccc(N3CCOCC3)cc2)cc1 | 0% | 2% | -3% | 1% | -3% | -15%
COc1ccccc1N1CCN(C(=O)C(C)N(c2ccc(C)cc2)S(C)(=O)=O)CC1 (stereo not drawn) | ? | 2% | 1% | 1% | -1% | ?
COc1ccccc1C(=O)NCCC(=O)N1CCN(c2ccc(C(F)(F)F)cn2)CC1 | 23µM* | -16% | -14% | -9% | -9% | 21µM*
CC(=O)n1cc([C@@H]2C=C(C(=O)N3CCN(Cc4ccccc4)CC3)O[C@H](OCc3ccc(CO)cc3)C2)c2ccccc21 | 8.2µM* | ? | -8% | -1% | -28% | 8.2µM*
Cn1c(=O)c2[nH]c(CN(Cc3ccccc3)Cc3ccccc3)nc2n(C)c1=O | 10µM* | -2% | -11% | 1% | 0% | 15µM*
Cc1c(C(=O)NCc2ccc(C#N)cc2)sc(=O)n1Cc1ccccn1 | -5% | 0% | -2% | 5% | 2% | 2%
O=C(Nc1ccccc1)c1ccc(OC(=O)c2ccccc2)cc1 | -6% | -8% | 6% | 1% | -8% | -13%
CCOC(=O)C1=CN(CC)S(=O)(=O)NC1c1cccc(OC)c1 (stereo not drawn) | 9% | 1% | -2% | 2% | 4% | -3%
CC(=O)c1ccc(NS(=O)(=O)c2cccc(C(=O)Nc3ccccc3C(=O)O)c2)cc1 | -21% | -7% | -10% | 2% | 1% | ?
CCOc1ccc(C(=O)CN2CCN(S(=O)(=O)c3ccc(OC)cc3)CC2)cc1 | 18µM* | ? | -16% | -8% | -11% | ?
